Screens (PubChem)
An excerpt weighted towards active compounds, which were near 4.4% of everything screened.
p53ts 32C kill: p53ts cell cytotoxicity, permissive temperature; Potency, µM (top dose mostly 46.1 µM), for inactives: at the top dose activity change, negative = cytotoxicity, most hits filed as cytotoxic; H1299-p53A138V at 32C, ATP luminescence viability, 24 h; AID 924; hit rate 0.93% among 130,000;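 note: 0% = DMSO and -100% = full killing by reference compound; nearly all actives have a fitted effect of over 55% in size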
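Cells: H1299 p53ts (A138V), 600/well, pre-incubated 16–30 h at 37C. Cpd up to 46 uM, 24 h, 32C. Readout: ATPlite luminescence, 20 min RT. Normalization: DMSO vs tamoxifen 100 uM. AC50 by Hill equation.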
HPGD inh: inhibitors of human 15-hydroxyprostaglandin dehydrogenase (HPGD); purified HPGD, NADH fluorescence kinetic, PGE2 substrate; Potency, µM, for inactives: top-dose activity change, negative = inhibition, usual class: inhibitors; hit rate 4.3% among 150,000; AID 894; active = well fitted inhibition curve with a large enough effect, not every such curve was filed as active; inconclusive = small, poorly fitted or top-dose-only effect, or another doubt; inactive = no such curve, though single readings can be large or run the other way
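NADH formation kinetics: reaction with 30 uM PGE2 and 1 mM NAD+ (final), 20 nM enzyme, Tris-HCl pH 8 with Tween 20, after 15 min compound preincubation at room temperature. Fluorescence change, last versus first of five reads.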
p53ts 39C tox: cytotoxicity in p53ts cells at nonpermissive temperature | H1299-p53A138V viability at 39C, ATP luminescence, 24 h | Potency, µM (series often up to 46.1 µM), for the others: at the top dose activity change, negative = cell killing, most hits filed as cytotoxic | hit rate 1.5% among 130,000; note: nearly all actives have a fitted effect of over 55% in size
12-hLO inh: blocks human 12-lipoxygenase activity. purified 12-hLO, xylenol orange hydroperoxide absorbance. Potency, µM (titrated, usually from 57.1 µM), inactives show at the highest dose activity change, negative = inhibition, hits mostly inhibitors. hit rate 0.12% among 150,000; note: nearly all actives have a fitted effect of over 55% in size
Target sequence (P18054 whole entry, looked up): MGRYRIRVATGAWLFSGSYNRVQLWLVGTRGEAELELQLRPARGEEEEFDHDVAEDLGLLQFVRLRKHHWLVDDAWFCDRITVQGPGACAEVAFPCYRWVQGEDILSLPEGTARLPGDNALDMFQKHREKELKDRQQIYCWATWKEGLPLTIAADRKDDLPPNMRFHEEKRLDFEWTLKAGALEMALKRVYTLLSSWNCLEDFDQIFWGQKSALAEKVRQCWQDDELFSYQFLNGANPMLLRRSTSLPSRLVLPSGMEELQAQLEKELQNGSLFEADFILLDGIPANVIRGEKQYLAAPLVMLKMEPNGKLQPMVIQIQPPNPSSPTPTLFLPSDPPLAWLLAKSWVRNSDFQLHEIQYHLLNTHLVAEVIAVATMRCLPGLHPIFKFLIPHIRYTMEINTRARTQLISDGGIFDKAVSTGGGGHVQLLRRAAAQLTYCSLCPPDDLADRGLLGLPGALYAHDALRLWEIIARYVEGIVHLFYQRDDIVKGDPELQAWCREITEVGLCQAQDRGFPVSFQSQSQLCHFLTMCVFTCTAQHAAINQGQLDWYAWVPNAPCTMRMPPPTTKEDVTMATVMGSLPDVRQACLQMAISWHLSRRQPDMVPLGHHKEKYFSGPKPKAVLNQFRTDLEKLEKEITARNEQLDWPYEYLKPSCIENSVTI
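150 nM 12hLO, 25 mM Hepes pH 7.0 + 0.01% Triton X-100; cpd preinc 15 min RT; 40 uM arachidonic acid, 30 min RT; Fe-XO 30 min; A573/A405 ratio as read-out.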
An asterisk follows results filed as active; ? = inconclusive; / = no result given; [ ] = another dose, or the depositor's remark. Unless noted, calls come from the whole dose curve; as a rule, active = well fitted curve in the direction sought with a large enough effect; inconclusive = small, poorly fitted or top-dose-only effect, or another doubt; inactive = no such curve, though single readings can be large; an effect the other way counts as inactive or inconclusive. Unless noted, % is set by controls: 0 for no effect and ±100 for the full control effect; potency is the fitted concentration of half-maximal effect.

SMILES	p53ts 32C kill	HPGD inh	p53ts 39C tox	12-hLO inh
COCCn1c(=O)c(-c2cccc(C#N)c2)nc2cnc(Oc3cccc(Cl)c3)nc21	-10%	/	-5%	/
CCOc1cc(/C=N/O)cc(Cl)c1OC	/	-18%	/	-2%
O=C(CCC(=O)N1CC2CCCN2c2ccccc21)NCc1ccc(Cl)cc1 (stereo unspecified)	10%	/	17%	/
CCCCN1C(=O)Nc2ccccc2S1=O (stereo unspecified)	/	16µM*	/	2%
Cc1ccc(C(=O)c2nocc2C(=O)c2cccs2)cc1	2%	22µM*	-7%	-10%
Cc1cc2nc(-c3cccnc3SCC(=O)NCc3ccco3)[nH]c2cc1C	5µM*	?	5µM*	-29%
Cc1ccc(C2=CC(c3ccccc3F)n3c(nc4ccccc43)N2)cc1C (stereo unspecified)	?	/	13µM*	/
CCOC(=O)c1ccc(NC(=O)CSc2nc3c(c(=O)n2C)SC(C)C3)cc1 (stereo unspecified)	7.9µM*	-27%	13µM*	-8%
COc1ccc(-c2cc(C(=O)N3CCN(c4ccccc4)CC3)c3ccccc3n2)cc1OC	/	?	/	-9%
COc1ccc(OC)c(NC(=O)C(C)n2c(=O)c(-c3ccccc3NC(C)=O)nc3ccccc32)c1 (stereo unspecified)	0%	/	-7%	/
CCCCCCCCC1CO1 (stereo unspecified)	-18%[1.84 µM]	-2%	1%	-9%
Cc1cc(=O)[nH]c(N/N=C/c2sccc2C)n1	/	40µM*	/	-6%
CCn1ccc2c(OCC(=O)Nc3ccc(OC)cc3OC)cccc2c1=O	1%	/	-15%	/
COc1cccc(OC)c1-c1nn2c(-c3ccco3)nnc2s1	/	16µM*	/	-7%
CCCOc1ccc(CN(C(=O)c2nc(SC(C)C)ncc2Cl)C2CCS(=O)(=O)C2)cc1 (stereo unspecified)	7%	/	-22%	/
CC(C)(C)NC(=O)COC(=O)c1ccccc1Nc1ccc(SC(F)F)cc1	/	?	/	-5%
COc1cc(Cl)c(C)cc1NC(=O)Cn1ncc2c1-c1cc(C)ccc1OC2	-3%	/	13µM*	/
O=C1c2ccccc2C(=O)c2c1ccc1c(=O)n(C3CCCCC3)[nH]c21	11%	14µM*	0%	1%
Cc1nn(-c2ccc(N3CCCC3)nn2)c(C)c1CCC(=O)Nc1ccccc1	-3%	/	2%	/
CCN(CC)C(=O)c1sc(NC(=O)c2ccc(C)c([N+](=O)[O-])c2)c(C#N)c1C	/	28µM*	/	0%
Cc1ccc(C)c(Cn2nnc3c(=O)[nH]c(C4CCN(C(=O)c5cccs5)CC4)nc32)c1	3%	0.56µM*	6%	0%
C=CCc1c(C)nc(SCc2nc3ccccc3c(=O)[nH]2)[nH]c1=O	-4%	2.8µM*	-7%	2%
O=C(NCCc1ccccc1)c1ccc2c(c1)CCN2S(=O)(=O)c1ccccc1	6%	/	?	/
O=C1c2cccc([N+](=O)[O-])c2C(=O)N1c1ncn[nH]1	7%[9.22 µM]	-5%	9%[9.22 µM]	4%[11.4 µM]
Cc1[nH]n(-c2ccc(Cl)cc2)c(=O)c1/C=N/c1nnc(-c2ccccc2)s1	/	28µM*	/	-3%
SMILES	p53ts 32C kill	HPGD inh	p53ts 39C tox	12-hLO inh
Cc1ccnc(NC(=O)CCC2CCCCC2)c1	13µM*	-8%	13µM*	-5%
c1ccc2c(c1)[nH]c1nc(SCCN3CCOCC3)nnc12	-12%	32µM*	-16%	17%
CCN(CC)c1ccc(/C=C2\C(=O)c3ccc(C(=O)O)cc3C2=O)cc1	/	2.8µM*	/	-3%
Cc1ccc(N(CC(=O)N2CCN(c3cc(Cl)ccc3C)CC2)S(=O)(=O)c2c(C)noc2C)cc1	21%	/	-2%	/
CCOC(=O)C(=O)/C(=C\N(C)C)c1onc(-c2c(F)cccc2Cl)c1C(=O)OC	/	10µM*	/	2%
COCCCNC(=O)/C=C/c1c(Cl)cccc1Cl	/	16µM*	/	2%
O=C(c1ccc(CNc2c(N3CCOCC3)c(=O)c2=O)cc1)N1CC=C(c2ccccc2)CC1	2%	25µM*	6%	-1%
Cc1ccc(-n2c(CSc3nc(C)cc(C)n3)nnc2SCC(=O)N2CCCC2)cc1	10%	3%	1%	-7%
COc1ccc(-c2noc(CC(=O)Nc3ccc(Br)cc3C)n2)cc1	-6%	/	0%	/
CCc1cc(SC#N)cc(C)c1NC(=O)CCl	/	16µM*	/	1%
COc1ccc(NC(=O)CSc2nc(-c3ccccc3)nc3cc(=O)[nH]n23)cc1	-3%	/	9%	/
Cc1cc2c(c(=O)n1Cc1ccccn1)C(c1ccc3c(c1)OCO3)C(C#N)=C(N)O2 (stereo unspecified)	/	-12%	/	-1%
CN(C)C(=O)c1ccc(-c2cc(NCc3ccccc3)ncn2)cc1	1%	/	-3%	/
CC(OC(=O)CNC(=O)c1ccc2c(c1)OCO2)C(=O)NCCC1=CCCCC1 (stereo unspecified)	-17%	18µM*	4%	-6%
CC1CC(=O)N(CC(=O)Nc2ccc(OC(F)(F)F)cc2)c2ccccc2S1 (stereo unspecified)	-11%	/	-11%	/
CCOC(=O)C1CCN(c2nc3ccccc3nc2C(C#N)C(=O)NCCc2ccccc2)CC1 (stereo unspecified)	/	18µM*	/	?
Cc1cccc(Nc2nnc(SCC(=O)Nc3cccc(S(=O)(=O)N4CCCCC4)c3)s2)c1	/	20µM*	/	-2%
N#C/C(=C/c1ccc(Oc2ccc([N+](=O)[O-])cn2)cc1)C(=O)N1CCOCC1	/	-8%	/	8%
C=CCn1c(SCC(=O)c2cccs2)nnc1-c1cccc(OC)c1	2%	20µM*	-8%	-15%
Cc1cccc(OCC(=O)Nc2ccc(-c3nc4cc(C)ccc4o3)c(O)c2)c1	-25%	/	10µM*	/
Cc1ccc(NC2=C(NC(=O)c3ccccc3)C(=O)c3ccccc3C2=O)cc1Cl	?	20µM*	?	-2%
Cc1nnc(-c2cnn(-c3ccccc3)c2N)n1Cc1cccc(C(F)(F)F)c1	/	13µM*	/	3%
O=c1nc(/C=C/c2cc([N+](=O)[O-])ccc2Cl)cc(C(F)(F)F)[nH]1	/	3.2µM*	/	-9%
CCNC(=O)CCCN1C(=O)CCn2nc(-c3cccn3C)cc21	7%	/	-24%	/
O=c1[nH]c(=O)n(C2CC(O)C(CO)O2)cc1F (stereo unspecified)	5%	-3%	-15%	2%
SMILES	p53ts 32C kill	HPGD inh	p53ts 39C tox	12-hLO inh
O=C(CN1CCOCC1)Nc1ccc(C2CCCCC2)cc1	-6%	16µM*	-14%	-4%
O=C(O)c1cc2cc(Cl)ccc2[nH]1	-1%	-16%	-4%	-4%
CSc1ccc2c(c1)N(CCC1CCCCN1C)c1ccccc1S2 (stereo unspecified)	/	-3%	13µM*	-1%
CCCOc1ccccc1Cn1c(=O)oc2ccc(C)cc21	9%	25µM*	-12%	-10%
COc1ccc2cc(/C=C3\SC(=S)NC3=O)c(N3CCOCC3)nc2c1	/	20µM*	/	6%
O=C(NCCc1ccccc1)c1nc2c(nnn2Cc2ccccc2Cl)c(=O)[nH]1	-11%	7.9µM*	-12%	-3%
Cc1ccc(CCNC(=O)c2sc3ncccc3c2-n2c(C)ccc2C)cc1	11%	/	-13%	/
O=C(O)C1CC(=O)N(CCC23CC4CC(CC(C4)C2)C3)C(=Nc2ccccc2)S1 (stereo unspecified)	24%	-16%	8%	-19%
COc1ccc(OC(C)C(=O)NCc2nc(-c3ccc(Cl)cc3)no2)cc1 (stereo unspecified)	-6%	/	-23%	/
c1c2c(cc3sc(N4CCOCC4)nc13)OCO2	10µM*	28µM*	?	-4%
